Measurements as given in PubChem BioAssay (NCI).
This is part of a sample that, as a whole, favours compounds with a hit. Of some 79,000 tested, about 15% had one in any assay. Activity calls are given as the source filed them. Rule as the data show it: active = growth inhibition above about 70%; inactive = the rest.

Tests used:
[1] = NCI Yeast Anticancer Drug Screen. Data for the wt1 strain (AID 149);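 also: 0% = growth of vehicle-treated wt1 cultures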; conditions: S. cerevisiae wt1 strain (SPY 50644) growth inhibition, active compounds read high
How it was run: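 Growth inhibition read against vehicle controls after compound exposure of the wt1 yeast strain.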

[2] = NCI Yeast Anticancer Drug Screen. Data for the rad50EPP+ strain (AID 151);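 also: 0% = growth of vehicle-treated control cultures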; conditions: S. cerevisiae rad50 mutant strain, active compounds read high
How it was run: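 In this screen, rad50EPP+ yeast were exposed to compounds. Growth inhibition was scored against vehicle-treated controls.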

[3] = NCI Yeast Anticancer Drug Screen. Data for the mgt1 strain (AID 153); conditions: S. cerevisiae mgt1 mutant growth inhibition, active compounds read high
How it was run: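 mgt1 strain exposed; growth vs vehicle control recorded as inhibition.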

[4] = NCI Yeast Anticancer Drug Screen. Data for the rad50 strain (AID 155);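 also: 0% = growth of vehicle-only cultures of the same strain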; conditions: S. cerevisiae rad50 strain growth inhibition, active compounds read high
How it was run: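 Readout: growth inhibition relative to vehicle-treated cultures. Compound exposure was carried out in a genetically defined yeast strain deficient in DNA damage repair.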

[5] = NCI Yeast Anticancer Drug Screen. Data for the mec2-1 strain (AID 157); conditions: S. cerevisiae mec2-1 strain, active compounds read high
How it was run: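 Vehicle-treated cultures served as reference for growth inhibition of compound-exposed mec2-1 yeast.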

[6] = NCI Yeast Anticancer Drug Screen. Data for the rad14 strain (AID 159);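 also: 0% = growth of vehicle-treated control cultures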; conditions: S. cerevisiae rad14 strain growth inhibition, active compounds read high
How it was run: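 Growth inhibition vs vehicle controls; genetically altered yeast strain (DNA damage repair defect) treated with test compounds.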

[7] = NCI Yeast Anticancer Drug Screen. Data for the sgs1 mgt1 strain (AID 161);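 also: 0% = growth of cultures given vehicle only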; conditions: S. cerevisiae sgs1 mgt1 strain, active compounds read high
How it was run: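 Read-out: growth inhibition vs vehicle controls. Cells: mutant yeast strain deficient in DNA damage repair.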

[8] = NCI Yeast Anticancer Drug Screen. Data for the cln2 rad14 strain (AID 165);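 also: 0% = growth equal to vehicle treated cultures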; conditions: S. cerevisiae cln2 rad14 strain, active compounds read high
How it was run: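 Each compound was tested on cln2 rad14 yeast. Inhibition of growth was calculated against vehicle-exposed controls.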

[9] = NCI Yeast Anticancer Drug Screen. Data for the bub3 strain (AID 167); conditions: S. cerevisiae bub3 mutant strain, active compounds read high
How it was run: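 Readout: yeast growth inhibition, expressed relative to vehicle-only wells. The test organism is a mutant strain from a panel with lesions in DNA repair or checkpoint genes.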

[10] = NCI Yeast Anticancer Drug Screen. Data for the wt2 strain (AID 169);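 also: 0% = growth of vehicle-treated yeast cultures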; conditions: S. cerevisiae wt2 strain growth inhibition, active compounds read high
How it was run: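 Inhibition of yeast growth was determined after compound treatment, normalised to controls receiving only vehicle.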

[11] = NCI Yeast Anticancer Drug Screen. Data for the mlh1 rad18 strain (AID 175); conditions: S. cerevisiae mlh1 rad18 strain growth inhibition, active compounds read high
How it was run: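 Vehicle-treated cultures served as the reference for growth inhibition in a yeast strain carrying DNA damage repair alterations exposed to each compound.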

[12] = NCI Yeast Anticancer Drug Screen. Data for the rad18 strain (AID 177); conditions: S. cerevisiae rad18 mutant growth inhibition, active compounds read high
How it was run: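 Test articles were incubated with altered yeast defective in DNA damage repair. Results are given as inhibition of growth versus vehicle.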

[13] = at 5.0 µM (retest, dose inferred, filed as 0.5)
[14] = at 50.0 µM (retest, dose inferred, filed as 5.0)

Measured: growth inhibition

Cc1ccc(Cl)c2c(=O)c3ccccc3[nH]c12
inactive: [1]; at 1.2 µM -1% | [1]; at 3.7 µM -3% | [1]; at 11.0 µM -2% | [1]; at 33.0 µM 0% | [1]; at 100.0 µM 5% | [2]; at 1.2 µM 4% | [2]; at 3.7 µM 2% | [2]; at 11.0 µM 12% | [2]; at 33.0 µM 24% | [2]; at 100.0 µM 58% | [3]; at 1.2 µM -2% | [3]; at 3.7 µM -1% | [3]; at 11.0 µM 0% | [3]; at 33.0 µM 0% | [3]; at 100.0 µM 7% | [4]; at 1.2 µM -9% | [4]; at 3.7 µM -44% | [4]; [13] 5% | [4]; at 11.0 µM 14% | [4]; at 33.0 µM 3% | [4]; at 100.0 µM 51% | [5]; at 1.2 µM -1% | [5]; at 3.7 µM -3% | [5]; [13] 4% | [5]; at 11.0 µM -2% | [5]; at 33.0 µM 1% | [5]; [14] 32% | [5]; at 50.0 µM 40% | [5]; at 100.0 µM 11% | [6]; at 1.2 µM 0% | [6]; at 3.7 µM 3% | [6]; at 11.0 µM 4% | [6]; at 33.0 µM 5% | [6]; at 100.0 µM 19% | [7]; [13] 0% | [7]; [14] 34% | [7]; at 50.0 µM 41.3% | [8]; [13] -8% | [8]; [14] 9% | [8]; at 50.0 µM 11.2% | [9]; at 1.2 µM -3% | [9]; at 3.7 µM -2% | [9]; [13] -5% | [9]; at 11.0 µM -7% | [9]; at 33.0 µM -1% | [9]; [14] 14% | [9]; at 50.0 µM 27.6% | [9]; at 100.0 µM 4% | [10]; at 1.2 µM 0% | [10]; at 3.7 µM 8% | [10]; at 11.0 µM 1% | [10]; at 33.0 µM 4% | [10]; at 100.0 µM 10% | [11]; [13] 2% | [11]; [14] 59% | [12]; at 1.2 µM 1% | [12]; at 3.7 µM 2% | [12]; at 11.0 µM 2% | [12]; at 33.0 µM 7% | [12]; at 100.0 µM 54%
active: [4]; [14] 71% | [4]; at 50.0 µM 84.1% | [11]; at 50.0 µM 71%
